# Anthrax LF prot – Bacillus anthracis LF protease inhibitors, primary screen, biochemical, multiplex microsphere, MLPCN library; Lethal factor (Bacillus anthracis), P15917; multiplex microsphere protease cleavage assay; inhibition, % at 10 µM; actives 0.12% (n = 360,000); AID 588501, 2011; also: plate controls were buffer without enzyme for full effect and enzyme alone for no effect
# Target sequence (P15917 whole entry, looked up): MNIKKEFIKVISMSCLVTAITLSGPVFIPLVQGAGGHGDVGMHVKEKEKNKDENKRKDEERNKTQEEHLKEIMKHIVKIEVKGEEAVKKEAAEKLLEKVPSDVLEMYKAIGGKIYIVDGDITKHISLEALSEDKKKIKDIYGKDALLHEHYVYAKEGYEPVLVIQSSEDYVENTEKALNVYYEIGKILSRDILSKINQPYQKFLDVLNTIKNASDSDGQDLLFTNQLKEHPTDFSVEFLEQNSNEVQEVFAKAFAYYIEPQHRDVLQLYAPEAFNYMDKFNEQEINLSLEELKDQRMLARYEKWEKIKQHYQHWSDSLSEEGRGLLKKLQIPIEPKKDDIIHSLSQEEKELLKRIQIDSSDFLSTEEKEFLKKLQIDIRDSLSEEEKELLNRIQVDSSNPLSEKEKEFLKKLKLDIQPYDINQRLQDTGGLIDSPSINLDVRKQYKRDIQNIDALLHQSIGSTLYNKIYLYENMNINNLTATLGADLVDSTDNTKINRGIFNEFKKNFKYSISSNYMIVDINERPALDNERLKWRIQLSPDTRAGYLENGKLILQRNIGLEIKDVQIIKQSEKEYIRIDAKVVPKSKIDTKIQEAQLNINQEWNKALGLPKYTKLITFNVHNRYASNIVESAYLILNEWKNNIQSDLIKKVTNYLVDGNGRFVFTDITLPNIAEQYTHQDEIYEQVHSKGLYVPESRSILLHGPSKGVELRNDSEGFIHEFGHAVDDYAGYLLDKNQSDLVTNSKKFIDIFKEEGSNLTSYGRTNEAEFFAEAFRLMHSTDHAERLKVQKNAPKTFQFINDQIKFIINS
# Bead autofluor – compound fluorescence in toxin protease inhibitor counterscreen. compound autofluorescence counterscreen, microsphere flow cytometry; hits give high values. fluorescence intensity (no concentration beside the values). actives 3.1% (n = 360,000). AID 624483; in the data active = fluorescence intensity above about 16000; inconclusive = no clear call, values can overlap the other calls
# BoNT A protease – BoNT/A light chain protease inhibitors, primary screen, biochemical, flow cytometry, MLPCN library. AID 588499, 2011. multiplex microsphere protease substrate cleavage. inhibition, % at 10 µM. actives 0.17% (n = 360,000); also: plate controls were buffer without enzyme for full effect and enzyme alone for no effect
# BoNT F protease – BoNT/F light chain protease inhibitors, primary screen, biochemical, flow cytometry, MLPCN library | Botulinum neurotoxin type F light chain protease (Clostridium botulinum) | Multiplex microsphere protease cleavage assay | inhibition, % at 10 µM | actives 0.22% (n = 360,000); in the data active = inhibition above about 35%, passing the limit was not always enough; inconclusive = no clear call, values can overlap the other calls; also: plate controls were buffer without enzyme for full effect and enzyme alone for no effect
# Active calls of the source: *; u = inconclusive; ! = a repeat was not active. Only some compounds are listed: those with a hit (about 3.5% of all), similar ones and a draw of the others. Rule as the data show it, unless noted: active = inhibition above about 30%; inconclusive = no clear call, values can overlap the other calls; inactive = below that.
SMILES,Anthrax LF prot,Bead autofluor,BoNT A protease,BoNT F protease
O=C(Nc1ncc(Cc2ccc(SC(F)F)cc2)s1)c1ccccc1,-4,21972*,2,3
O=C(CN(c1ccccc1)S(=O)(=O)c1ccc(Cl)cc1)Nc1cccnc1,6,5653,1,-4
CC(=O)c1ccc(OCC(C)C)c(CC(C(N)=O)C(N)=O)c1,-7,13264,-3,-11
CN(C)CCNC(=O)C1(C)Cc2c(-c3cccc(C(F)(F)F)c3)ccnc2O1 (stereo not given),0,3763,0,1
Cc1c(NC(=O)/C(=C/c2cccs2)NC(=O)c2ccccc2)c(=O)n(-c2ccccc2)n1C,3,4356,0,-2
CCOc1cccc(-c2nnc(SCC(=O)Nc3ccc(OC)c(OC)c3)n2N)c1,-8,4218,1,10
O=C(NNC(=S)NCc1ccccc1)c1cccnc1,-1,5709,2,2
Cc1ccc(C)c(NC(=S)NNC(=O)c2csc(C)c2C)c1,0,2435,0,-7
CN(CCCC(=O)N1CCCC(C(N)=O)C1)S(=O)(=O)c1ccc(F)cc1 (stereo not given),10,3614,-5,-22
COc1ccc(N2C(=O)C(CC(=O)O)S/C2=N\N=C\c2cccs2)cc1 (stereo not given),3,3074,3,43*
COc1ccc(C(=O)Nn2c(SCC(=O)NC3CCCCC3)nc3ccccc3c2=O)cc1,-1,20612*,-1,-2
COc1ccc(C(=O)C2CCN(C(=O)Nc3ccccc3C)CC2)cc1,-13,3987,-1,32
CCOc1ccc(CNC(=O)C2CCN(c3nnc(C)c4c(C)n(-c5ccc(C)cc5)nc34)CC2)cc1,5,17592*,-5,10
CC(=O)c1cccc(NC(=O)CSc2nc(N3CCCCC3)nc(N3CCCCC3)n2)c1,-4,3999,0,-4
O=C(CSc1nnnn1-c1ccccc1)Nc1ccc(N2CCOCC2)c(Cl)c1,-2,10247,0,-2
COC(=O)c1ccc(C2SCC(=O)N2Cc2ccccc2)cc1 (stereo not given),-8,3668,2,9
O=C(Nc1ccc(CN2CCOCC2)cc1)c1ccc(Cl)cc1,-13,3466,0,-2
COCc1nnc(NC(=O)CSc2ccc(C)cc2)s1,-9,9697,-1,-11
CCCc1cc(=O)[nH]c(SCc2cc(Cl)ccc2OC(F)F)n1,-2,24635*,-5,-8
Cc1nnc(SCC(=O)Nc2nsc(-c3ccccc3)n2)s1,-6,21832*,-5,-6
O=C(CCSCCc1ccccn1)Nc1ccc(Cl)cn1,4,20129*,u,1
O=C(O)c1ccccc1Nc1ccccc1C(=O)O,-2,17128*,u,-7
CCCCCCNC(=O)CCNC(=O)c1cc(OC)c(OC)c(OC)c1,1,22280*,0,0
CCN(CC(=O)Nc1ccccc1C(F)(F)F)C(=O)CSCc1ccc(C)cc1,-2,5694,0,-8
Nc1ccccc1C#Cc1ccccc1,-4,3624,1,0
SMILES,Anthrax LF prot,Bead autofluor,BoNT A protease,BoNT F protease
Cc1cccnc1NC(=O)Nc1ccccc1,-10,5425,-1,-4
O=[N+]([O-])c1ccc(NCCc2ccccc2)c(Br)c1,9,3260,-2,-16
Cc1cccc(-c2nc(CSCC(=O)N3CCN(c4ccccn4)CC3)c(C)o2)c1,-5,16627*,-1,-7
CCn1nc(C)c(CNC(=O)c2cc(COc3ccc(F)cc3Cl)on2)c1C,-6,4501,-2,-2
O=C(NCc1cccnc1)c1cccnc1-c1nc2ccccc2s1,1,22730*,1,1
CCCCC(=O)c1c(C)cc(C)[nH]c1=O,-5,4087,-1,-3
CCOC(=O)c1c(C2COc3ccccc3O2)csc1NC(=O)c1ccco1 (stereo not given),0,21244*,-1,0
CCCCNC(=O)OCCNC(=O)NC,-18,18838*,u,9
Cc1c(C(=O)Nc2ccc(S(=O)(=O)N3CCOCC3)cc2)cccc1[N+](=O)[O-],7,3806,4,26
O=C1N(CCCCN2C(=O)C3(OCCO3)c3ccccc32)c2ccccc2C12OCCO2,0,3442,0,-2
O=C(NCc1ccc(F)cc1)C(c1cccs1)N(C(=O)c1csnn1)C1CC1 (stereo not given),1,16343*,u,20
CN(c1ccc([N+](=O)[O-])cc1C(=O)Nc1ccccc1)C1CCCCC1,-4,21198*,3,4
Cc1ccc(NC(=O)CS(=O)CC(=O)N(CC(=O)NC2CCCC2)c2ccc3c(c2)OCCO3)cc1 (stereo not given),0,3431,0,0
Cc1cc(C)nc(N2CCCC(C(=O)NCc3cccs3)C2)n1 (stereo not given),-4,21442*,3,3
CC12CN3CC(C)(CN(C1)C3c1ccccc1)C2O (stereo not given),0,4386,0,-6
Cc1n[nH]c2ccc(Br)cc2c1=O,-3,2849,0,0
COc1ccccc1C(=O)Nc1ccc(N2CCN(Cc3ccccc3)CC2)cc1,2,2960,-1,2
CCCCNC(=O)CCCCCn1c(=O)[nH]c2cc(OC)c(OC)cc2c1=O,-11,19264*,u,-1
Cc1cc2n(n1)SC(Nc1ccc(F)c(Cl)c1)N2 (stereo not given),1,20632*,u,-4
CC1(C)CC2(CC(C)(C(=O)CSc3nc4ccccc4s3)OC2=O)C(=O)O1 (stereo not given),-2,16350*,u,0
Cc1cc(OC(=O)CCCNC(=O)OC(C)(C)C)c2c3c(c(=O)oc2c1)CCC3,-2,9254,0,-1
CCC1NC(=O)c2cccnc2-n2c1nc1ccc(F)cc1c2=O (stereo not given),-2,3018,0,0
COc1cc(/C=C2/C(=N)N3C=CSC3=NC2=O)ccc1OCCCOc1ccccc1C,5,4133,5,37*
S=C(NCCc1ccccc1)N1Cc2cc(N3CCCCC3)ccc2-n2nncc2C1,-7,32547*,-20,70*
O=C(Oc1ccc(Br)cc1)C1CCN(C2=NS(=O)(=O)c3ccccc32)CC1,0,u,0,5
SMILES,Anthrax LF prot,Bead autofluor,BoNT A protease,BoNT F protease
CCC(C)NC(=O)c1c(N)n(CCCOC)c2nc3ccccc3nc12 (stereo not given),-12,17608*,8,6
COc1ccc(C(C)=O)cc1CSc1nnc(-c2ccccc2O)n1-c1ccccc1,-2,19750*,1,-2
O=C(CSc1ccc(-c2ccc(Br)cc2)nn1)N1CCOCC1,3,3957,0,-1
COc1ccc2ccccc2c1CN1CCSCC1,-16,13289,-42,u
CCc1nc2sc3ccccc3c(=O)c2c(=O)n1CCOC,-4,19591*,1,1
N#Cc1cc2c(nc1SCC(=O)Nc1nccs1)CCCCC2,-7,20116*,-3,-5
Cc1[nH]nc(N=CC2=C(O)CC(C)(C)CC2=O)c1-c1ccc(Cl)cc1,3,20907*!,u,-6
Cc1cccc(CN2CCN(c3ccccn3)CC2)c1,-1,23318*,u,-3

# Screening results deposited in PubChem by NMMLSC.
